# Test results: PubChem BioAssay (NCATS)
# Results filed as inconclusive are left out. A call without a number means that no potency is given here. A number with no mark means an inactive call. Activity calls are given as the source filed them. Unless noted, calls follow the shape of the dose curve; as a rule, active = well fitted curve in the direction sought with a large enough effect; inconclusive = small, poorly fitted or top-dose-only effect, or another doubt; inactive = no such curve, though single readings can be large; an effect the other way counts as inactive or inconclusive. *1 amine or outer side, *2 acyl side, *3 side chain or, on linkers, in order; H or OH if unused. Where a SMILES comes first, the peptide text is derived from it. Bridges are numbered along the chain shown (N, C = ends). [ ]: non-standard residue; d: D form. The star is where a group is joined. ξ: configuration not given here. X10 = NC1=NCCC(C(N[*:1])C(=O)[*:2])N1; ΔAla(3-NHCONH2) = NC(=O)NC=C(N)C(=O)O; ξβ3hOrn = NCCCC(N)CC(=O)*; Dap = NC[CH](N)C(=O)O
# Biological target: Cytochrome P450 3A4 (Homo sapiens) (UniProt P08684)
# Sequence (P08684 whole entry, looked up): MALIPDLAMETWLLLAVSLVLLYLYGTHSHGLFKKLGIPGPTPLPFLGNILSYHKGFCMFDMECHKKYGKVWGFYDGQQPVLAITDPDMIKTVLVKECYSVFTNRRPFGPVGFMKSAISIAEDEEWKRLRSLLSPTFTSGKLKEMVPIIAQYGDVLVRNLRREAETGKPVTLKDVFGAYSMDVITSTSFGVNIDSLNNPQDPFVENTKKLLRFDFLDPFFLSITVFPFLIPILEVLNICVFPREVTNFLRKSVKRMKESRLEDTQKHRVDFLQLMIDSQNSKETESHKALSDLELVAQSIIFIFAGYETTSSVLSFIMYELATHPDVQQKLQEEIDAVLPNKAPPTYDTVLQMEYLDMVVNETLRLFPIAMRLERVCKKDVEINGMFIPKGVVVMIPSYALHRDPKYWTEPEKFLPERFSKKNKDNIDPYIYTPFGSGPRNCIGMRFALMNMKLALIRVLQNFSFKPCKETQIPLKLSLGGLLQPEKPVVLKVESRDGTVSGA
# Test: Cytochrome P450 family 3 subfamily A member 4 (CYP3A4) small molecule antagonists: luciferase qHTS assay (AID 1645841; active = well fitted curve in the direction sought with a large enough effect in the repeat runs; an effect the other way counts as inactive or inconclusive; also: nearly all actives have a fitted effect of over 45% in size)
# Details: P450-Glo CYP3A4 enzyme assay, luciferin luminescence; series mostly up to 57.4 µM
# Outline: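 P450-Glo CYP3A4 enzyme with proluciferin substrate preincubated 10 min with compound at room temperature, then NADPH regeneration 1 h. Luciferin detection reagent added for 20 min; luminescence recorded. Ketoconazole positive control.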
SMILES,Potency,"activity change, negative = inhibition"
N=C(N)c1ccc(OCCCOc2ccc(C(=N)N)cc2)cc1,inactive,–
CN(C)[C@@H]1C(=O)C(C(N)=O)=C(O)[C@@]2(O)C(=O)C3=C(O)c4c(O)cccc4C[C@H]3C[C@@H]12,inactive,–
NCCCC(N)CC(=O)NCC1NC(=O)C(CO)NC(=O)C(N)CNC(=O)C(C2CCN=C(N)N2)NC(=O)C(=CNC(N)=O)NC1=O (stereo not drawn) (H-[Dap]S[Dap](ξβ3hOrn)[ΔAla(3-NHCONH2)][X10]; lactam 1-C; configuration not given here),–,-11.7% [at 0.91 µM]
CCOC(=O)c1ccc(OCCN2C[C@H](O)[C@@H](O)[C@H](O)[C@H]2CO)cc1,inactive,–

# Biological target: Papain (Carica papaya) (UniProt P00784)
# Sequence (P00784 whole entry, looked up): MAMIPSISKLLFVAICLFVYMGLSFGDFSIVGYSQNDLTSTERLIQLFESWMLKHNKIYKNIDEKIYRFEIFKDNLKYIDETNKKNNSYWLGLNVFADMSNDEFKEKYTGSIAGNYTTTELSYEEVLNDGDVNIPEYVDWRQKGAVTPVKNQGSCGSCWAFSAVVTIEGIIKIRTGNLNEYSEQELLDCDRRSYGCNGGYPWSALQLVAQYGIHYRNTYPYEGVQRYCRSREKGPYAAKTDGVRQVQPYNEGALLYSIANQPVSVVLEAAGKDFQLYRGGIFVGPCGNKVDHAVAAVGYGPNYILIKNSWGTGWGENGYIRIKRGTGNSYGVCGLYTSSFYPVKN
# Test: Primary qHTS assay for inhibitors of the protease papain (AID 1645873);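 also: papain turnover of Z-FR-AMC read as the AMC fluorescence gain over 10 min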
# Details: papain Z-FR-AMC cleavage, AMC fluorescence; series mostly up to 49.8 µM
row,SMILES,outcome
1,Cn1cnc2c(NCc3ccccc3)nc(NCCO)nc21,inactive
2,Nc1ncnc2n[nH]c(Nc3ccc(F)cc3)c12,inactive
3,O=C1NC(=O)/C(=C/c2ccc3c(c2)OC(F)(F)O3)S1,inactive
4,C[N+](C)(C)CCO,inactive
